Measured values: PubChem BioAssay (NCI)
The panel holds about 83,000 compounds, 20% with a hit somewhere; the sample as a whole holds those more often.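 Cells were grown in 96-well plates and exposed to the test compound at a single concentration for 48 hours; results are reported as percent growth, with values below 10 considered active.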 Calls of active or inactive are those of the source.

Legend:
Experiment in all cases: NCI-60 one-dose screen, 48 h (100 = growth as untreated, 0 = no growth, -100 = all killed)
SR leukemia = settings: 10 µM unless noted
RPMI-8226 leukemia = settings: 10 µM unless noted
OVCAR-8 ovarian = settings: 10 µM unless noted
OVCAR-5 ovarian = settings: 10 µM unless noted
OVCAR-4 ovarian = settings: 10 µM unless noted
SK-OV-3 ovarian = settings: 10 µM unless noted
IGROV1 ovarian = settings: 10 µM unless noted
OVCAR-3 ovarian = settings: 10 µM unless noted
HS 578T breast = settings: 10 µM
NCI/ADR-RES ovarian = settings: 10 µM unless noted
T-47D breast = settings: 10 µM unless noted
BT-549 breast = settings: 10 µM unless noted
MDA-MB-435 melanoma = settings: 10 µM unless noted
SW-620 colon = settings: 10 µM unless noted
MCF7 breast = settings: 10 µM unless noted
HCT-116 colon = settings: 10 µM unless noted
HCC-2998 colon = settings: 10 µM unless noted
KM12 colon = settings: 10 µM unless noted

Measured: growth

CCCCNCC(O)c1cc2c(Cl)cc(Cl)cc2c2cc(C(F)(F)F)ccc12 (configuration not stated)
active: SR leukemia -68% | RPMI-8226 leukemia -38.8% | OVCAR-8 ovarian -56% | OVCAR-5 ovarian -81.2% | OVCAR-4 ovarian -89.7% | SK-OV-3 ovarian -22.8% | IGROV1 ovarian -65.2% | OVCAR-3 ovarian -91.1% | HS 578T breast -51.6% | NCI/ADR-RES ovarian -64% | T-47D breast -74.6% | MDA-MB-435 melanoma -52.7% | SW-620 colon -68.2% | MCF7 breast -83.5% | HCT-116 colon -91.7% | HCC-2998 colon -72% | KM12 colon -89.4%
inactive: BT-549 breast 11.9%

Cc1ccc(NC(=O)c2nc(S(C)=O)oc2-c2ccc(F)cc2)cc1Nc1nccc(-c2cccnc2)n1 (configuration not stated)
inactive: OVCAR-8 ovarian 37.9% | OVCAR-5 ovarian 112% | OVCAR-4 ovarian 108% | SK-OV-3 ovarian 90.3% | IGROV1 ovarian 33.1% | OVCAR-3 ovarian 18.8% | HS 578T breast 82% | NCI/ADR-RES ovarian 95.9% | T-47D breast 40% | BT-549 breast 26.9% | MDA-MB-435 melanoma 82.5% | MCF7 breast 50.7% | HCC-2998 colon 97.5% | KM12 colon 50.1%
active: SR leukemia -14.7% | RPMI-8226 leukemia 5.05% | SW-620 colon 8.58% | HCT-116 colon -53.3%

C=CCn1c(C)nc2cc(Nc3nc(N4CCCC4)nc4nc[nH]c34)ccc21
inactive: RPMI-8226 leukemia 29.9% | OVCAR-8 ovarian 74.7% | OVCAR-5 ovarian 30.6% | SK-OV-3 ovarian 59% | IGROV1 ovarian 55.8% | NCI/ADR-RES ovarian 94.7% | T-47D breast 45% | SW-620 colon 40.8% | MCF7 breast 73.5% | HCC-2998 colon 76.4% | KM12 colon 13.1%
active: SR leukemia -9.28% | OVCAR-4 ovarian -30.4% | OVCAR-3 ovarian -11.3% | HS 578T breast -0.0485% | BT-549 breast -33.6% | MDA-MB-435 melanoma 9.16% | HCT-116 colon -40.2%

CN1CCN(Cc2ccc(NC(=O)c3cncc(C#Cc4ccc(N)nc4)c3)cc2C(F)(F)F)CC1
active: SR leukemia 1.34% | RPMI-8226 leukemia 1.97% | OVCAR-4 ovarian -8.78% | SK-OV-3 ovarian -11% | IGROV1 ovarian -18.2% | HS 578T breast -21.9% | T-47D breast 8.16% | MDA-MB-435 melanoma 9.96% | SW-620 colon -15.3% | HCT-116 colon 1.86% | KM12 colon 5.75%
inactive: OVCAR-8 ovarian 20.1% | OVCAR-5 ovarian 12.5% | OVCAR-3 ovarian 27.2% | NCI/ADR-RES ovarian 25.6% | BT-549 breast 18.7% | MCF7 breast 19.9% | HCC-2998 colon 29.8%

O=C1CC2(O)CSc3nc(=O)cc(n32)N1 (configuration not stated)
inactive: SR leukemia 102% | RPMI-8226 leukemia 99% | OVCAR-8 ovarian 107% | OVCAR-5 ovarian 105% | OVCAR-4 ovarian 121% | SK-OV-3 ovarian 102% | IGROV1 ovarian 109% | OVCAR-3 ovarian 115% | HS 578T breast 121% | NCI/ADR-RES ovarian 112% | T-47D breast 104% | BT-549 breast 107% | MDA-MB-435 melanoma 100% | SW-620 colon 112% | MCF7 breast 96% | HCT-116 colon 106% | HCC-2998 colon 120% | KM12 colon 102%

c1ccc(-c2[nH]c3ccccc3c2-c2ccccc2)cc1
inactive: SR leukemia 88.6% | RPMI-8226 leukemia 32.6% | OVCAR-8 ovarian 92% | OVCAR-5 ovarian 91.8% | OVCAR-4 ovarian 78% | SK-OV-3 ovarian 95% | IGROV1 ovarian 120% | OVCAR-3 ovarian 96.1% | HS 578T breast 106% | NCI/ADR-RES ovarian 95.7% | T-47D breast 66.1% | BT-549 breast 110% | MDA-MB-435 melanoma 84.6% | SW-620 colon 88.3% | MCF7 breast 94.9% | HCT-116 colon 81.2% | HCC-2998 colon 114% | KM12 colon 92.4%

COc1ccc(-c2nsc3c2NC(=O)CC3c2ccc3c(c2)OCO3)cc1 (configuration not stated)
inactive: OVCAR-8 ovarian 26.2% | OVCAR-5 ovarian 48.6% | OVCAR-4 ovarian 66.8% | SK-OV-3 ovarian 24.4% | IGROV1 ovarian 19.7% | HS 578T breast 17.6% | NCI/ADR-RES ovarian 13.9% | T-47D breast 33.2% | BT-549 breast 53.6% | SW-620 colon 24.9% | MCF7 breast 22.7% | HCT-116 colon 28.6% | HCC-2998 colon 39.4% | KM12 colon 31.2%
active: SR leukemia -21.6% | RPMI-8226 leukemia 2.77% | OVCAR-3 ovarian -26.3% | MDA-MB-435 melanoma -38.5%

Cc1n(Cc2ccc3ccccc3n2)cc[n+]1Cc1ccc2ccccc2c1
inactive: SR leukemia 11.6% | OVCAR-8 ovarian 11.9% | HS 578T breast 24.4% | NCI/ADR-RES ovarian 98.7% | SW-620 colon 20.6% | HCC-2998 colon 19.8%
active: RPMI-8226 leukemia -3.22% | OVCAR-5 ovarian 9.08% | OVCAR-4 ovarian 7.17% | SK-OV-3 ovarian -2.36% | IGROV1 ovarian 5.65% | OVCAR-3 ovarian 6.35% | T-47D breast 0.908% | BT-549 breast -0.0129% | MDA-MB-435 melanoma 0.529% | MCF7 breast 4.65% | HCT-116 colon 4.92% | KM12 colon 5.21%

Clc1cc(Br)ccc1-c1ccc(CNCC2CCNCC2)o1
inactive: SR leukemia 17.2% | RPMI-8226 leukemia 43.8% | OVCAR-8 ovarian 33.6% | OVCAR-5 ovarian 84.8% | SK-OV-3 ovarian 67.2% | IGROV1 ovarian 53.8% | OVCAR-3 ovarian 14% | HS 578T breast 62.4% | NCI/ADR-RES ovarian 54.7% | T-47D breast 43.8% | BT-549 breast 77.9% | MDA-MB-435 melanoma 52.9% | SW-620 colon 24.5% | MCF7 breast 39.7% | HCT-116 colon 40.9% | HCC-2998 colon 88.2% | KM12 colon 53.9%
active: OVCAR-4 ovarian -40.7%
